# Inconclusive results are not listed. A call without a number means that no potency is given here. The source made the active and inactive calls. Calls follow the shape of the dose curve; as a rule, active = well fitted curve in the direction sought with a large enough effect; inconclusive = small, poorly fitted or top-dose-only effect, or another doubt; inactive = no such curve, though single readings can be large; an effect the other way counts as inactive or inconclusive.
# Legend:
# [1] = target: N-terminal Xaa-Pro-Lys N-methyltransferase 1 (Homo sapiens) (UniProt Q9BV86); assay: qHTS Assay for Inhibitors of N-terminal methyltransferase 1 (NTMT1): LOPAC validation of the NTMT1 SAHH-coupled ThioGlo3 Assay (AID 1347143); conditions: recombinant NTMT1, SAHH-coupled ThioGlo3 fluorescence; series mostly up to 114 µM;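 also: SAH from peptide methylation measured as thiol fluorescence via SAHH coupling and ThioGlo3; nearly all actives have a fitted effect of over 70% in size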; also: potency is read from the fitted curve at half-maximal effect
# Chain of N-terminal Xaa-Pro-Lys N-methyltransferase 1 (Homo sapiens) (Q9BV86 whole entry, looked up): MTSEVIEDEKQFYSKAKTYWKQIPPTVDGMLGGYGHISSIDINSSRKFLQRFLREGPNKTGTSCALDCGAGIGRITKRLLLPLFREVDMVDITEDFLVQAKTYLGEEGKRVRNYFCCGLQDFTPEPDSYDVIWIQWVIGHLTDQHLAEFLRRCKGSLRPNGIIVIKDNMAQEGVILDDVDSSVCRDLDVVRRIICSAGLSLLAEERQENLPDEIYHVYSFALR
# How it was run: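 In this qHTS pilot against the LOPAC set, 125nM NTMT1 met compounds tested at multiple concentrations, and fluorescence was normalized to background.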
# [2] = tested on: Zika virus NS2B-NS3 protease (unlinked); assay: Optimization of GU AMC qHTS for Zika virus inhibitors: Unlinked NS2B-NS3 protease assay (AID 1347151); conditions: recombinant ZIKV NS2B-NS3 protease, fluorogenic AMC substrate; series mostly up to 52.5 µM; also: nearly all actives have a fitted effect of over 80% in size; also: potency is read from the fitted curve at half-maximal effect
# How it was run: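 Unlinked protease (25 nM final); buffer 10 mM Tris-HCl pH 8.0 + 0.01% Tween 20; AMC substrate; 15 min RT, dark; Δfluorescence normalized to no-inhibitor/no-enzyme controls; 4-parameter Hill fit.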
# [3] = tested on: Zika virus NS2B-NS3 protease; assay: Primary screen GU AMC qHTS for Zika virus inhibitors (AID 1347154); conditions: Zika NS2B-NS3 unlinked protease, AMC fluorogenic substrate; series mostly up to 54.1 µM; also: nearly all actives have a fitted effect of over 70% in size
# How it was run: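 Unlinked Zika NS2B hydrophilic domain/NS3 protease domain noncovalent complex (25 nM final) in 10 mM Tris-HCl pH 8.0, 0.01% Tween 20, with AMC peptide substrate. Fluorescence (ex 340, em 450 nm) change over 15 min, room temperature; percent inhibition fitted to 4-parameter Hill equation.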
# [4] = tested on: Zika virus NS2B-NS3 protease (linked construct); assay: Confirmatory screen NINDS AMC qHTS for Zika virus inhibitors (AID 1347152); conditions: Purified linked NS2B-NS3, AMC substrate fluorescence; series mostly up to 56.6 µM;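 also: AMC fluorescence gain from cleaved Bz-Nle-KRR-AMC substrate over 15 min; top concentration of the series differs between compounds; nearly all actives have a fitted effect of over 70% in size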
# How it was run: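 Enzyme (1 nM, linked construct) was preincubated with compound for 15 minutes at room temperature in 10 mM Tris-HCl pH 8.0 with 0.01% Tween 20. Bz-Nle-Lys-Arg-Arg-AMC was then added to 10 microM, and AMC fluorescence was recorded immediately and after 15 minutes.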
# [5] = tested on: Zika virus NS2B-NS3 protease (unlinked complex); assay: Confirmatory screen GU AMC qHTS for Zika virus inhibitors (AID 1347153); conditions: Recombinant NS2B-NS3 protease, AMC substrate fluorescence; series mostly up to 57.1 µM; also: nearly all actives have a fitted effect of over 70% in size
# How it was run: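 Noncovalent NS2B hydrophilic domain/NS3 protease complex (25 nM) in 10 mM Tris-HCl pH 8.0, 0.01% Tween 20 was preincubated 15 min at room temperature with compounds. Then 10 µM AMC substrate (Km 18.3 µM) was added; fluorescence was read over 15 min and fitted to a 4-parameter Hill equation.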
# [6] = Confirmatory screen NINDS Rhodamine qHTS for Zika virus inhibitors (AID 1347161); conditions: purified enzyme assay, Rhodamine110 substrate fluorescence, 15 min; series mostly up to 114 µM;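 also: purified Zika NS2B-NS3 protease with linked NS2B cofactor domain and Rhodamine110 peptide substrate; nearly all actives have a fitted effect of over 60% in size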
# How it was run: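 qHTS dose-response: 25 nM linked protease, pH 8.0 Tris/Tween buffer, cpd titration, 15 min RT preinc, 1.5 microM Rhod110 peptide, 15 min reaction (~15% conversion), Ex480/Em540; 4-parameter Hill fit.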
# [7] = Vero cells viability qHTS for Zika virus inhibitors (AID 1347167); conditions: cytotoxicity counter-screen (Zika); series mostly up to 45.9 µM
# How it was run: (§1)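 To flag cytotoxic protease inhibitors, viability is measured by ATP-dependent luminescence (CellTiter Glo) after cells attached overnight receive compound for 24 to 48 hours in DMEM with 4% FBS.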
# [8] = HepG2 cells viability qHTS for Zika virus inhibitors (AID 1347168); conditions: Zika counter-screen; series mostly up to 45.9 µM
# How it was run: as §1
# [9] = Tertiary RLuc qRT-PCR qHTS assay for Zika virus inhibitors (AID 1347169); conditions: infected Vero cells, reporter luminescence, 48-72 h; series mostly up to 45.9 µM; also: top concentration of the series differs between compounds; nearly all actives have a fitted effect of over 55% in size
# How it was run: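 Vero, 1,000 cells/well, o/n 37 C; cpd pinned in DMSO; ZIKV-RLuc Cambodian, MOI 1-2, 48-72 h 37 C; live-cell RLuc substrate, lum read at 1-1.5 h.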
# [10] = qHTS to identify inhibitors of the type 1 interferon - major histocompatibility complex class I in skeletal muscle: primary screen against the NCATS Pharmaceutical Collection (AID 1347407); conditions: human skeletal muscle cells, IFN-b-induced MHC-I HiBiT luminescence, 24 h; series mostly up to 45.9 µM;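 also: luminescence of HiBiT knocked into endogenous HLA-B as interferon-induced MHC class I level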
# How it was run: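 Luminescence from HiBiT-tagged endogenous HLA-B*08:01 served as the read-out of IFN-beta-induced MHC class I in CRISPR-engineered C25cl48 myoblasts. Cells received 4 ng/ml IFN-beta plus compound (high final 46 uM, […]) for 24 h.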
# [11] = tested on: Zika virus NS2B-NS3 protease (unlinked complex); assay: Primary screen GU Rhodamine qHTS for Zika virus inhibitors: Unlinked NS2B-NS3 protease assay (AID 1347159); conditions: Recombinant ZIKV NS2B-NS3 protease, Rhodamine110 substrate fluorescence; series mostly up to 107 µM; also: nearly all actives have a fitted effect of over 60% in size
# How it was run: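 Buffer 10 mM Tris-HCl pH 8.0, 0.01% Tween 20. Unlinked protease 25 nM; compound preincubation 15 min, RT, protected from light. Substrate Rhod110, 1.5 microM; ~15% conversion in 15 min.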
# [12] = tested on: Zika virus NS2B-NS3 protease (linked construct); assay: Primary screen NINDS Rhodamine qHTS for Zika virus inhibitors (AID 1347160); conditions: purified NS2B-NS3 protease, Rhodamine110 substrate fluorescence; series mostly up to 57.1 µM; also: nearly all actives have a fitted effect of over 55% in size
# How it was run: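 Aprotinin served as in-plate control. Conditions: 25 nM linked NS2B-NS3, pH 8.0 Tris buffer, titrated compounds, 15 min preincubation and 15 min reaction with 1.5 microM Rhod110 substrate at room temperature.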
# [13] = qHTS for inhibitors of adenylyl cyclases using a fission yeast platform: a pilot screen against the NCATS LOPAC library (AID 1347410); conditions: S. pombe CHP2027, fbp1-GFP fluorescence, 18 h, yeast expressing mammalian AC9 and human GNAS; series mostly up to 57.5 µM
# How it was run: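 Fission yeast qHTS: CHP2027 cells (AC9-GNAS-PDE4D2, fbp1-GFP), 5x10^6 cells/mL working density, EMM + His/Lys/Ura; LOPAC at up to 57 µM final; 18 h dark, 30C; GFP by laser cytometry. DPI positive control, DMSO vehicle.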
# Furin (Homo sapiens) = Furin (Homo sapiens) (UniProt P09958); assay: Furin counterscreen qHTS for Zika virus inhibitors (AID 1347149); conditions: furin enzymatic counterscreen, fluorogenic substrate; series mostly up to 57.5 µM
# Chain of Furin (Homo sapiens) (P09958 whole entry, looked up): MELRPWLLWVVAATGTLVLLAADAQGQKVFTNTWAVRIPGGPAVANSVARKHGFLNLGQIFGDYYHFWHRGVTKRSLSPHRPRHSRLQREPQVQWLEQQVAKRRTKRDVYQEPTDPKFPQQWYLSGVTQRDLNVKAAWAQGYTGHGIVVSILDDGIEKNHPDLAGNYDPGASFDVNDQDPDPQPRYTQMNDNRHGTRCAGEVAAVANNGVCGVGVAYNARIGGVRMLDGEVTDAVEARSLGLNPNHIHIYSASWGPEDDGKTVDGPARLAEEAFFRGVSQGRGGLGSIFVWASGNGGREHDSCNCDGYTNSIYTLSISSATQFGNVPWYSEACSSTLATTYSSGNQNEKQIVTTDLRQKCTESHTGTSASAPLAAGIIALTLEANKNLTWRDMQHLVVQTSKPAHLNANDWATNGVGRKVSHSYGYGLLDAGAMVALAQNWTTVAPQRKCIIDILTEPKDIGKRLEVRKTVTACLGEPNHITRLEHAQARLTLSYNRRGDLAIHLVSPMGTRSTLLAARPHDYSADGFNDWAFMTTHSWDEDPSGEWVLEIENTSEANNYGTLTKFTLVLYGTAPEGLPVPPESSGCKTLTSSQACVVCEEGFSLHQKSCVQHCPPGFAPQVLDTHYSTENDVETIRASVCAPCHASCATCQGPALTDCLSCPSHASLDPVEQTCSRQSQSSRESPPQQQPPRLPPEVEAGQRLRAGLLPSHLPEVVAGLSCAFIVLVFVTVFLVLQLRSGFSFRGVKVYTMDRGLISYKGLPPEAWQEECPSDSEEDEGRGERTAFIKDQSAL
# How it was run: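 Counterscreen measures cleavage of 2 microM BOC-RVRR-AMC, below its ~15 microM Km, by 5 nM full-length human furin at pH 7.0 after a 15-min compound preincubation. Inhibition derives from the 15-min fluorescence increase at 37C.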
# [14] = tested on: Zika virus NS2B-NS3 protease (linked construct); assay: 384 well plate NINDS Rhodamine confirmatory qHTS for Zika virus inhibitors (AID 1347164); conditions: rhodamine-110 peptide substrate fluorescence; series mostly up to 2 mM;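 also: fluorescence from protease cleavage of Ac-LKRR-rhodamine 110 substrate; top concentration of the series differs between compounds; nearly all actives have a fitted effect of over 65% in size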
# How it was run: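 Enzyme (final 5/30/60 nM) + cpd (DMSO), ~15 min; add Ac-LKRR-Rd 10 microM final; 25 min RT, dark; FI ex 485/em 538; normalized to no-enzyme, no-inhibitor ctrls; aprotinin intraplate ctrl.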
compound,measurement,setting,value
Nc1nc(N)c(N=O)c(OCC2CCCCC2)n1,Potency,[1],inactive
same,Potency,[2],inactive
same,Potency,[3],inactive
Cc1cc(Cl)ccc1OCCCC(=O)NO,Potency,[2],inactive
same,Potency,[3],inactive
CCOC(=O)C1=C(O)C(=O)N(Cc2ccccc2)C1,Potency,[1],inactive
same,Potency,[2],inactive
same,Potency,[3],inactive
CC(=O)Nc1ccc(O)cc1,Potency,[3],inactive
CNC[C@@H](O)[C@@H](O)[C@H](O)[C@H](O)CO,Potency,[3],inactive
Cc1cccc(-c2[nH]ncc2-c2ccc3ncccc3n2)n1,Potency,[1],inactive
same,Potency,[2],inactive
same,Potency,[3],inactive
Cc1c(OCC(F)(F)F)ccnc1CS(=O)c1nc2ccccc2[nH]1 (configuration not stated),Potency,[1],50.1 µM (active)
same,Potency,[4],inactive
same,Potency,[5],inactive
same,Potency,[3],inactive
same,Potency,[6],inactive
same,Potency,[7],inactive
same,Potency,[8],inactive
same,Potency,[9],inactive
same,Potency,[10],inactive
O=C1c2ccccc2-c2n[nH]c3cccc1c23,Potency,[2],11.9 µM (active)
same,Potency,[3],inactive
NCCCCNCCCN,Potency,[1],inactive
same,Potency,[2],inactive
same,Potency,[3],inactive
C[C@H](Cn1cnc2c(N)ncnc21)OCP(=O)(O)O,Potency,[3],inactive
CC(=O)NC[C@H]1CN(c2ccc(N3CCOCC3)c(F)c2)C(=O)O1,Potency,[1],inactive
same,Potency,[2],inactive
same,Potency,[3],inactive
same,Potency,[11],inactive
same,Potency,[12],inactive
same,outcome,[13],inactive
COc1ccc2cc([C@H](C)C(=O)O)ccc2c1,Potency,[2],23.8 µM (active)
same,Potency,[3],inactive
same,Potency,[11],inactive
same,Potency,[12],inactive
COc1c2occc2cc2ccc(=O)oc12,Potency,Furin (Homo sapiens),inactive
same,Potency,[3],inactive
same,Potency,[14],inactive
same,Potency,[7],inactive
same,Potency,[8],inactive
same,Potency,[9],inactive
same,Potency,[10],inactive
O=C1NC(=O)C(c2ccccc2[N+](=O)[O-])=C1Nc1ccc(O)c(Cl)c1,Potency,[1],28.2 µM (active)
same,Potency,[2],inactive
same,Potency,[3],inactive
CN(C)CCCC1(c2ccc(F)cc2)OCc2cc(C#N)ccc21 (configuration not stated),Potency,[2],inactive
same,Potency,[3],inactive
same,Potency,[11],inactive
same,Potency,[12],inactive
